A number with no mark means an inactive call. The rule behind the calls is not given here.

In one assay the test system is Botulinum neurotoxin type F light chain protease (Clostridium botulinum). Briefly: Botulinum neurotoxin type F light chain protease inhibition, multiplex microsphere flow cytometry, validation set (AID 588459). As to conditions: multiplex microsphere protease substrate cleavage assay, at 10 µM, stronger effect = higher value.
By inhibition is commonly meant the relative decrease from the control value, in per cent. Consider `CCOc1ccc2[nH]c3c(=O)n(CCc4ccc(OC)cc4)cnc3c2c1`, for which the inhibition was 1.7%.
On the same count and under the same terms, for `CCCNCC(O)COc1ccccc1C(=O)CCc1ccccc1` (stereo not given) the value was 1.5%; for `CC[n+]1c(C)sc2cc(C)ccc21`, 3.6%.
Same read-out and setting: the figure for `CN1/C(=C\C=Nc2ccccc2)C(C)(C)c2ccccc21` is -1.1%; for `CC(=O)N1CC2(C)CN(C(C)=O)CC(C)(C1)C2` it is -2.3%; for `c1ccc2c(CC3=NCCN3)cccc2c1` it is -3.3%.
On to `Clc1ccc2c(c1)[C@H]1OCC[C@H]1[C@@H](c1ccco1)N2`, for which the inhibition is 0.3%.
For the compound `CCOC(=O)c1ccc(N2C(=O)C(CC(N)=O)N(CCc3ccc(OC)c(OC)c3)C2=S)cc1` (stereo not given), the inhibition was 2%.
For the compound `COc1cc(=O)n(C)c2ccccc12`, the inhibition is -9.2%.
The same measure, in the same setting: the figure for `CCSc1nc(O)c(C2OC(=O)c3c2ccc(OC)c3OC)c(=O)n1CC` (stereo not given) is -0.7%; for `CCN(CCCc1ccccc1)CCCc1ccccc1` it is 1%.
In the case of `NS(=O)(=O)c1cc2c(cc1Cl)NCNS2(=O)=O`, the inhibition was -3.8%.
Same read-out and setting: for `COc1ccc(-c2c(C)c3ccc(OCC(C)=O)cc3oc2=O)cc1` the value was -3.2%; for `C=C(C)[C@@H]1CC=C(CN2CCC(N3CCC(C(=O)N4CCCC4)CC3)CC2)CC1`, 7.8%.
Consider `O=C(Cc1ccccc1[N+](=O)[O-])NCc1ccncc1`, for which the inhibition is -3.6%.
As for `CN(C)CCC(c1ccc(Br)cc1)c1ccccn1` (stereo not given), the inhibition was 1.3%.
Still for that read-out and setting: for `COC(=O)c1cc(C(=O)NCCC(C)C)cc([N+](=O)[O-])c1` the value was -5.3%; for `CCCCCCCC(=O)OCC(O)CO` (stereo not given), -6.1%.
Same read-out and setting: for `Cc1ccc(S(=O)(=O)NC(C(=O)Oc2cc3oc(=O)cc(C)c3cc2Cl)C(C)C)cc1` (stereo not given) the value was 0.5%.
Same read-out and setting: for `C=CCOC(=O)C1=C(C)NC(=O)NC1/C=C/c1ccccc1OC` (stereo not given) the value was 1%.
With `OCCN(CCO)c1ccc2ccccc2c1`, the inhibition was -1.3%.
With `CC(C)CCn1c(N2CCc3ccccc3C2)nc2c1c(=O)[nH]c(=O)n2C`, the inhibition was -1.6%.
For `CNCCCN1c2ccccc2CCc2ccccc21`, the inhibition is -0.9%.
Take `COc1ccc2[nH]c(=O)c(CN(C(=O)c3ccco3)C(C)C)cc2c1`: the inhibition was 0.1%.
In the case of `O=C1C2C3C=CC(C4CC34)C2C(=O)N1/N=C/c1ccc(-c2ccc([N+](=O)[O-])cc2)o1` (stereo not given), the inhibition was 2.1%.
Same read-out and setting: the figure for `Cc1ccc2c(CN3CCN(Cc4ccc5c(c4)OCO5)CC3)cc(=O)oc2c1C` is -2.8%; for `CC(=O)c1c(C)c(C)c2n1CCn1c(C)ccc1-2` it is -0.2%; for `CC(C)Cc1cc(C(=O)N2CCC(N3CCC(C(=O)N4CCCC4)CC3)CC2)n[nH]1` it is -0.1%.
With `O=c1cnn([C@@H]2O[C@H](CO)[C@@H](O)[C@H]2O)c(=O)[nH]1`, the inhibition was -0.1%.
The same measure, in the same setting: for `COc1ccc(C2c3c(n[nH]c3C)CC(C)(O)C2C(C)=O)cc1OC` (stereo not given) the value was 4%; for `COc1ccc(CN(CCN(C)C)c2ccccn2)cc1`, 0.8%; for `Cn1c(=O)c(C(=O)NCCO)c(O)c2ccccc21`, 0.4%.
Consider `CCCn1c(=O)c2[nH]c(C3CCCC3)nc2n(CCC)c1=O`, for which the inhibition is 4.7%.
The same measure, in the same setting: the figure for `CCc1cc2c(=O)c(-c3ccc(F)cc3)c(C)oc2cc1OCC(=O)O` is 3.9%.
`COc1ccc(CCN(C)Cc2nc(Cc3ccc(OC)c(OC)c3)no2)cc1OC`: the inhibition was 1%.
Regarding `Cc1ccc2occ(C(=O)c3ccco3)c(=O)c2c1`, the inhibition was 1.1%.
Still for that read-out and setting: the figure for `CCCCCC(=O)O[C@]1(C(C)=O)CC[C@H]2[C@@H]3CCC4=CC(=O)CC[C@]4(C)[C@H]3CC[C@@]21C` is 1.9%.
The same measure, in the same setting: the figure for `CC12COC3(C(=O)Nc4ccc(F)cc4)CC1CCC32C` (stereo not given) is 3.3%; for `CC(C)OC(=O)CC1C(=O)NCCN1C(=S)NC(=O)c1ccccc1Cl` (stereo not given) it is -1.8%.
The same measure, in the same setting: the figure for `COc1ccc(-c2[nH]ncc2C=O)cc1OC` is -3.5%.

In another assay the target is Botulinum neurotoxin type A (Clostridium botulinum) (UniProt P0DPI0). Briefly: BoNT/A light chain protease inhibitors, biochemical, multiplex microsphere flow cytometry, validation set (AID 588460). As to conditions: at 10 µM, stronger effect = higher value.
Sequence of Botulinum neurotoxin type A (Clostridium botulinum) (P0DPI0 whole entry, looked up): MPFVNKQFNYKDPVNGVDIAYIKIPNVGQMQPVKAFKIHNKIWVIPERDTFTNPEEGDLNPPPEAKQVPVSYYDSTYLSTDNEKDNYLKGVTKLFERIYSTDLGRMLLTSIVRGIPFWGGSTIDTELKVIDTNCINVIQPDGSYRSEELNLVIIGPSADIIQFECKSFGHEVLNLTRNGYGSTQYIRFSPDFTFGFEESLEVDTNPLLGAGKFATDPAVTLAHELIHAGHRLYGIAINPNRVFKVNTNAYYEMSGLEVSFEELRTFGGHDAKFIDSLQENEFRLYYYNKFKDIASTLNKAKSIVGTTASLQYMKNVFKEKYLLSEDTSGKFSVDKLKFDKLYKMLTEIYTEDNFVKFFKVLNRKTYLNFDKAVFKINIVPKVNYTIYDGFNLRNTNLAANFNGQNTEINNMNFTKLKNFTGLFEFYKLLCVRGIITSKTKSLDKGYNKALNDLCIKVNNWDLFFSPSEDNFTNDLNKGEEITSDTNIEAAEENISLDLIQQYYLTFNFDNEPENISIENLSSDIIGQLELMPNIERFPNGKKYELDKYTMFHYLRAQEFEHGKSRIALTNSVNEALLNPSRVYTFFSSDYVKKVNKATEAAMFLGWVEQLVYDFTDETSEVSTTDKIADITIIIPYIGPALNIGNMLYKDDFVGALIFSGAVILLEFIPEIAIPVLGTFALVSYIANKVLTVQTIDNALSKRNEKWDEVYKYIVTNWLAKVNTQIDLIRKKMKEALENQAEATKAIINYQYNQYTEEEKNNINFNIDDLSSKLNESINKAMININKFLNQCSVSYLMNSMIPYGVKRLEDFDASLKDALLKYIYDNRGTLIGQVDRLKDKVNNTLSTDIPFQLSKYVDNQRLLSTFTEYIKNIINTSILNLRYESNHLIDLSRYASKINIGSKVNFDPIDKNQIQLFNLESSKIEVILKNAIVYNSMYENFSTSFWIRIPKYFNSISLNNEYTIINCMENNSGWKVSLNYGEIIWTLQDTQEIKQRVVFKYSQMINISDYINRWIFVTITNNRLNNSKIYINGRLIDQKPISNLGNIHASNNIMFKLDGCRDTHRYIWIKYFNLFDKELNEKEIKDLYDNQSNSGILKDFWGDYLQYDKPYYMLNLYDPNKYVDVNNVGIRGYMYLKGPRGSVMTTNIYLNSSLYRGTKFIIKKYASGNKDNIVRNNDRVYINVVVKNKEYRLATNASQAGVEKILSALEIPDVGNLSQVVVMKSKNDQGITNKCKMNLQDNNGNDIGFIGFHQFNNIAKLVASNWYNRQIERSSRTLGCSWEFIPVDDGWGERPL
Consider `CCOc1ccc2[nH]c3c(=O)n(CCc4ccc(OC)cc4)cnc3c2c1`, for which the inhibition is 2%.
As to `CCCNCC(O)COc1ccccc1C(=O)CCc1ccccc1` (stereo not given), the inhibition was 0%.
Still for that read-out and setting: the figure for `CC[n+]1c(C)sc2cc(C)ccc21` is 1.9%.
As for `CN1/C(=C\C=Nc2ccccc2)C(C)(C)c2ccccc21`, the inhibition was 0.8%.
With `CC(=O)N1CC2(C)CN(C(C)=O)CC(C)(C1)C2`, the inhibition was -1.6%.
Still for that read-out and setting: for `c1ccc2c(CC3=NCCN3)cccc2c1` the value was -2.2%.
Still for that read-out and setting: the figure for `Clc1ccc2c(c1)[C@H]1OCC[C@H]1[C@@H](c1ccco1)N2` is -0.7%; for `CCOC(=O)c1ccc(N2C(=O)C(CC(N)=O)N(CCc3ccc(OC)c(OC)c3)C2=S)cc1` (stereo not given) it is 1.1%.
Still for that read-out and setting: the figure for `COc1cc(=O)n(C)c2ccccc12` is -2.1%; for `CCSc1nc(O)c(C2OC(=O)c3c2ccc(OC)c3OC)c(=O)n1CC` (stereo not given) it is 0.5%.
In the case of `CCN(CCCc1ccccc1)CCCc1ccccc1`, the inhibition is -0.4%.
On the same count and under the same terms, for `NS(=O)(=O)c1cc2c(cc1Cl)NCNS2(=O)=O` the value was -2.4%; for `COc1ccc(-c2c(C)c3ccc(OCC(C)=O)cc3oc2=O)cc1`, -0.4%.
For the compound `C=C(C)[C@@H]1CC=C(CN2CCC(N3CCC(C(=O)N4CCCC4)CC3)CC2)CC1`, the inhibition is 0.8%.
Same read-out and setting: for `O=C(Cc1ccccc1[N+](=O)[O-])NCc1ccncc1` the value was 0.9%; for `CN(C)CCC(c1ccc(Br)cc1)c1ccccn1` (stereo not given), -0.7%; for `COC(=O)c1cc(C(=O)NCCC(C)C)cc([N+](=O)[O-])c1`, -2.3%.
With `CCCCCCCC(=O)OCC(O)CO` (stereo not given), the inhibition was -0.1%.
For `Cc1ccc(S(=O)(=O)NC(C(=O)Oc2cc3oc(=O)cc(C)c3cc2Cl)C(C)C)cc1` (stereo not given), the inhibition was 0.5%.
On the same count and under the same terms, the figure for `C=CCOC(=O)C1=C(C)NC(=O)NC1/C=C/c1ccccc1OC` (stereo not given) is 0.4%.
The same measure, in the same setting: the figure for `OCCN(CCO)c1ccc2ccccc2c1` is -1.2%.
Regarding `CC(C)CCn1c(N2CCc3ccccc3C2)nc2c1c(=O)[nH]c(=O)n2C`, the inhibition was 0.3%.
Regarding `CNCCCN1c2ccccc2CCc2ccccc21`, the inhibition is -0.6%.
On the same count and under the same terms, for `COc1ccc2[nH]c(=O)c(CN(C(=O)c3ccco3)C(C)C)cc2c1` the value was 1%.
The same measure, in the same setting: for `O=C1C2C3C=CC(C4CC34)C2C(=O)N1/N=C/c1ccc(-c2ccc([N+](=O)[O-])cc2)o1` (stereo not given) the value was 3.4%.
Still for that read-out and setting: the figure for `Cc1ccc2c(CN3CCN(Cc4ccc5c(c4)OCO5)CC3)cc(=O)oc2c1C` is 0.6%; for `CC(=O)c1c(C)c(C)c2n1CCn1c(C)ccc1-2` it is -0.1%.
For the compound `CC(C)Cc1cc(C(=O)N2CCC(N3CCC(C(=O)N4CCCC4)CC3)CC2)n[nH]1`, the inhibition was -2%.
As to `O=c1cnn([C@@H]2O[C@H](CO)[C@@H](O)[C@H]2O)c(=O)[nH]1`, the inhibition is 1.8%.
As for `COc1ccc(C2c3c(n[nH]c3C)CC(C)(O)C2C(C)=O)cc1OC` (stereo not given), the inhibition is 0.1%.
As to `COc1ccc(CN(CCN(C)C)c2ccccn2)cc1`, the inhibition is 1.3%.
As to `Cn1c(=O)c(C(=O)NCCO)c(O)c2ccccc21`, the inhibition is -0.1%.
For the compound `CCCn1c(=O)c2[nH]c(C3CCCC3)nc2n(CCC)c1=O`, the inhibition is 0.8%.
On the same count and under the same terms, for `CCc1cc2c(=O)c(-c3ccc(F)cc3)c(C)oc2cc1OCC(=O)O` the value was 2.2%; for `COc1ccc(CCN(C)Cc2nc(Cc3ccc(OC)c(OC)c3)no2)cc1OC`, -1%; for `Cc1ccc2occ(C(=O)c3ccco3)c(=O)c2c1`, -0.5%.
Regarding `CCCCCC(=O)O[C@]1(C(C)=O)CC[C@H]2[C@@H]3CCC4=CC(=O)CC[C@]4(C)[C@H]3CC[C@@]21C`, the inhibition was 1.3%.
As for `CC12COC3(C(=O)Nc4ccc(F)cc4)CC1CCC32C` (stereo not given), the inhibition was 1%.
Same read-out and setting: the figure for `CC(C)OC(=O)CC1C(=O)NCCN1C(=S)NC(=O)c1ccccc1Cl` (stereo not given) is -0.4%.
As to `COc1ccc(-c2[nH]ncc2C=O)cc1OC`, the inhibition was -0.8%.
